For 14 compounds, growth results are on record in PubChem BioAssay (NCI).

About 83,000 compounds went through this panel and 20% of them were active in at least one assay; those are over-represented in the sample as a whole.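 Activity criterion: percent growth below 10, measured after cells in 96-well plates were exposed to a single compound concentration for 48 hours.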 Activity calls are given as the source filed them.

In the assay the test system is OVCAR-8 ovarian. The assay can be described thus: NCI-60 one-dose screen, 48 h (100 = growth as untreated, 0 = no growth, -100 = all killed). As to conditions: 10 µM unless noted.
Turning to `O=[N+]([O-])c1cc([N+](=O)[O-])c(NN=C(c2ccc(O)cc2)c2ccc(O)cc2)cc1Cl`, the growth was -76.6% (active).
To `Cc1cc(SC#N)ncn1` belongs 96.2% (inactive); to `O=C(N/N=C/c1c(Cl)cccc1Cl)c1cccc(Nc2ccnc(C(F)(F)F)c2)c1`, 89.9% (inactive).
To `O=[N+]([O-])c1cc([N+](=O)[O-])c(C(F)(F)F)cc1NN=C(c1ccc(O)cc1)c1ccc(O)cc1` belongs -49.9% (active).
Take `N/C(=N\c1nc2ccccc2[nH]1)NC(=O)Cc1cccc2ccccc12`: the growth was 27.5% (inactive).
The figure for `CCN(CC)CCCC(C)Nc1ccnc2cc(Cl)c(SCc3ccccc3)cc12` (centres undefined) is -9.3% (active).
To `O=C(Oc1ccc(Cl)cc1[N+](=O)[O-])Oc1ccc(Cl)cc1[N+](=O)[O-]` belongs 108% (inactive).
The figure for `C[C@@H](NC(=O)[C@@H](CC(=O)N1CCC(N2CCCCC2)CC1)N1C(=O)[C@@H](N2C(=O)OC[C@@H]2c2ccccc2)[C@H]1/C=C/c1cccc(Cl)c1)c1ccccc1` is 86.8% (inactive).
Turning to `COc1ccc2c3ccnc(C(F)(F)F)c3n(CCCCN)c2c1`, the growth is 46.1% (inactive).
The figure for `CCOC(=O)c1c[nH]c2cc(OCC3CC3)c(OCC3CC3)cc2c1=O` is 99.5% (inactive).
To `COc1ccc(-c2nc3ccccn3c2/C=C/C(=O)c2cc(OC)c(OC)c(OC)c2)cc1OC` belongs 14.1% (inactive); to `NC(=S)Cc1ccccc1`, 103% (inactive).
As to `CC(C)C1=NOC(=O)C1=Cc1cn(-c2ccccc2)nc1-c1cccc([N+](=O)[O-])c1`, the growth was 58% (inactive).
The figure for `O=c1c2c3c(sc2n2cnnc2n1Cc1ccccc1)CCCC3` is 97.4% (inactive).
